Results as given in PubChem BioAssay AID924 (National Center for Advancing Translational Sciences (NCATS), 2007).
Screen size: about 130,000 compounds; about 1,200 (0.92%) were called active. Where a call stands in place of a potency, no number is given. About 3% were inconclusive and are not listed. Only a selection was taken, and actives are over-represented in it overall. Unmarked numbers belong to inactive results. Calls come from the whole dose curve; as a rule, active = well fitted cell-killing curve with a large enough effect; inconclusive = small, poorly fitted or top-dose-only effect; inactive = no such curve, though single readings can be large or run the other way.

Test: qHTS Screen for Compounds that Selectively Target Cancer Cells with p53 Mutations: Cytotoxicity of p53ts Cells at the Permissive Temperature; note: nearly all actives have a fitted effect of over 55% in size
Details: H1299-p53A138V at 32C, ATP luminescence viability, 24 h; series mostly up to 46.1 µM
Procedure, shortened: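 Viability by ATPlite luminescence after 24 h compound treatment (up to 46 uM) at the permissive 32C. Cells are H1299 carrying p53 A138V. Scale runs from DMSO basal to 100 uM tamoxifen as full kill; AC50 from Hill fits.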
Potency is the fitted concentration of half-maximal effect.

Row | SMILES | Potency | activity change, negative = cytotoxicity
1 | CCOc1ccccc1NC(=O)c1ccc2c(c1)CCN2S(=O)(=O)c1ccc(C)cc1 | inactive | 
2 | COc1ccc(S(=O)(=O)NCC(c2ccc(N(C)C)cc2)N2CCc3ccccc32)cc1OC (configuration not stated) | inactive | 
3 | COc1ccccc1CN1CCC(CNC(=O)c2cnn(-c3ccccc3Cl)c2C2CCN(C(=O)OC(C)(C)C)CC2)CC1 | inactive | 
4 | Cc1sc2ncn(CC(=O)N3CCN(c4ccc(F)cc4)CC3)c(=O)c2c1S(=O)(=O)N1CCN(c2ncccn2)CC1 | inactive | 
5 | CCCCn1c(=N)c(S(=O)(=O)c2ccccc2)cc2c(=O)n3cccc(C)c3nc21 | inactive | 
6 | Cn1c(COc2ccccc2C(C)(C)C)nc2ccccc21 | inactive | 
7 | CCOc1ccc(NC(=O)c2ncoc2-c2ccco2)cc1 | 12.6 µM (active) | 
8 | O=C(Nc1ccccc1Cl)N1CCC(CN2CCCCC2)CC1 | inactive | 
9 | O=C(CCc1nc(CN2CCN(S(=O)(=O)c3ccc(F)cc3)CC2)no1)N1CCCCC1 | inactive | 
10 | Cc1ccc(C(=O)N2CCCCCC2)cc1Br | inactive | 
11 | CCOc1ccccc1N(CC)C(=O)c1cc2ccc3cccnc3c2[nH]1 | inactive | 
12 | Cc1cc(/C=N/n2cnnc2)c(C)n1-c1cccc(C(=O)O)c1 | inactive | 
13 | O=C(Nc1cccc(NC(=O)c2ccco2)c1)c1cnccn1 | inactive | 
14 | CCc1ccc(NC(=O)CN2C(=O)C(c3ccccc3)=NC23CCCCCC3)cc1 | inactive | 
15 | Cc1ccc(Cl)cc1NC(=O)CCS(=O)(=O)c1ccc(Br)s1 | inactive | 
16 | COC(=O)c1ccc2c(=O)n(CC3CCCO3)c(=S)[nH]c2c1 (configuration not stated) | inactive | 
17 | CCc1ccc(CNC(=O)c2cc3cc4ccc(OC)cc4nc3o2)cc1 | inactive | 
18 | CCOc1ccc(N(Cc2ccccc2)C(=O)c2nc(SCC)ncc2Cl)cc1 | inactive | 
19 | Cc1ccsc1C(=O)OCC(=O)c1cc(C)n(CC2CCCO2)c1C (configuration not stated) | 5.01 µM (active) | 
20 | NC(=O)CSc1oc(-c2cccs2)nc1S(=O)(=O)c1ccccc1 | inactive | 
21 | O=c1oc2cc(O)ccc2cc1-c1ccc(F)cc1 | inactive | 
22 | CCN(CC)S(=O)(=O)c1cc(C(=O)Nc2ccccn2)ccc1C | 10 µM (active) | 
23 | Cc1nn2c3ccccc3nc2n(C)c1=O | inactive | 
24 | CC(=O)c1cccc(Nc2ccc3cc(S(=O)(=O)N4CCC(C)CC4)ccc3n2)c1 | inactive | 

Row | SMILES | Potency | activity change, negative = cytotoxicity
25 | CCc1ccc(-c2nnn(Cc3nn[nH]n3)n2)cc1 | inactive | 
26 | COc1ccccc1N1CCN(C2C(=O)c3ccccc3N2C(C)=O)CC1 (configuration not stated) | inactive | 
27 | CCNC(=O)c1cc2n(n1)CCCN(Cc1ccc(C)cc1)C2=O | inactive | 
28 | O=C(Cn1c(=O)nc(-c2ccccc2)c2cc(Cl)ccc21)NCc1ccc(Cl)cc1 | 10 µM (active) | 
29 | Cc1nc2nc(SCC(=O)NC3CCC(C)CC3)nn2c(C)c1Cc1ccccc1Cl (configuration not stated) | inactive | 
30 | Cc1cccc(-n2ncc3c(N4CCc5ccccc54)ncnc32)c1 | inactive | 
31 | COc1cn(CC(=O)Nc2cccc(C)c2C)c(CN2CCCCC2)cc1=O | inactive | 
32 | CC(C)c1ccc(-c2nn[nH]n2)cc1 | 12.6 µM (active) | 
33 | Cc1ccc2nc(CC(=O)c3ccc4ccccc4c3)c(=O)[nH]c2c1 |  | 3.51% [at 9.22 µM]
34 | c1csc(-c2nc(-c3ccncc3)no2)c1 | inactive | 
35 | CCCCc1nn2c(=O)cc(COC(=O)c3ccccc3NC(=O)C(C)(C)C)nc2s1 | inactive | 
36 | CN1C(=O)c2ccccc2Sc2ccc(NC(=O)Cc3ccc(Cl)cc3)cc21 | inactive | 
37 | CC(=O)c1cccc(NC(=O)c2nc(-c3ccccc3)n(-c3cccc(C)c3)n2)c1 | inactive | 
38 | Cc1ccnc(NC(=O)c2ccc(NC(=O)c3ccco3)cc2)c1 | inactive | 
39 | CCC(C(=O)Nc1cccc(-c2nc3cccnc3s2)c1C)c1ccccc1 (configuration not stated) | inactive | 
40 | CCc1ccc(CNC(=O)C2CCN(c3nn4cc(-c5ccc(F)cc5)nc4s3)CC2)cc1 | inactive | 
41 | O=C(CCSCc1ccccc1F)N1CCN(c2ccc(Cl)cc2)CC1 | inactive | 
42 | COc1ccc(N(C)C(=O)C2CCN(S(=O)(=O)c3cc(Br)cc4c3N(C(C)=O)CC4)CC2)cc1 | inactive | 
43 | CN(c1nc2ccccc2n2c(-c3ccco3)nnc12)S(=O)(=O)c1ccccc1 | inactive | 
44 | Cc1nn(CC(=O)N2CCN(c3cccc(C(F)(F)F)c3)CC2)c(=O)c2cc3sccc3n12 | inactive | 
45 | CCOc1cc(C2c3c(-c4ccc(Br)cc4)n[nH]c3C(=O)N2c2ccc(Cl)cc2)ccc1O (configuration not stated) | inactive | 
46 | COc1ccccc1CNC(=O)c1ccc(NC(=O)N2CC(C)Sc3ccccc32)cc1 (configuration not stated) | inactive | 
47 | CC(C)(C)c1csc(NC2=NS(=O)(=O)c3ccccc32)n1 | 12.6 µM (active) | 
48 | CC(C)c1nc(-c2ccccn2)no1 | inactive | 

Row | SMILES | Potency | activity change, negative = cytotoxicity
49 | CCOc1ccccc1NC(=O)CSc1ncc(S(=O)(=O)c2ccc(C(C)(C)C)cc2)c(=O)[nH]1 | inactive | 
50 | COc1ccccc1NC(=O)C(=O)c1cc(C)n(-c2ccccc2F)c1C | inactive | 
51 | Cc1nn2c(=O)cc(COC(=O)c3ccccc3NC(=O)COc3ccccc3C)nc2s1 | inactive | 
52 | Cc1csc(-c2nc3ccccc3n2C)n1 | 15.8 µM (active) | 
53 | Cc1ccc(CSc2nc3cccnc3n2Cc2ccc(C(=O)NC3CC3)cc2)cc1 | 2.24 µM (active) | 
54 | Cc1nn(CC(=O)NCCc2ccccc2)c(=O)c2c1sc1ccccc12 | inactive | 
55 | Cc1cccc(NC(=O)N2CCN(C)c3ncccc32)c1C | inactive | 
56 | Cc1[nH]c2ccccc2c1C(c1ccccc1)c1cccs1 (configuration not stated) | inactive | 
57 | O=C(Nc1cc(C(F)(F)F)ccc1Cl)c1ccc2c(c1)CCN2S(=O)(=O)c1ccccc1 | inactive | 
58 | Cc1nn2c(=O)cc(COC(=O)c3cccc(NC(=O)COc4ccccc4Cl)c3)nc2s1 | 10 µM (active) | 
59 | c1coc(-c2nc3nc4ccccc4n3nc2-c2ccco2)c1 | inactive | 
60 | O=C1Nc2c(Br)cc(Br)cc2C1(O)N1CCOCC1 (configuration not stated) | 12.6 µM (active) | 
61 | COc1c(Cl)cc(C(=O)N(Cc2ccccc2F)C2CCS(=O)(=O)C2)cc1Cl (configuration not stated) | inactive | 
62 | CCN1CCN(Cc2c(O)ccc3oc(C)c(C(=O)Nc4ccc(C)cc4C)c23)CC1 | inactive | 
63 | CCc1cc2c(cc3c(=O)n(CC(=O)NCc4cccc(Cl)c4)nc(CC)n32)s1 | inactive | 
64 | O=C(Nc1cccc(NC(=O)c2ccc(Br)cc2)c1)c1ccccc1 | inactive | 
65 | Cc1c(NC(=O)Cc2ccccc2)cccc1-c1nc2cccnc2s1 | inactive | 
66 | O=C(CCc1cn(Cc2ccc(F)cc2)c2ccccc12)NC1CCCCC1 | inactive | 
67 | c1ccc(-c2noc(-c3cccs3)n2)nc1 | 12.6 µM (active) | 
68 | CC(=O)c1ccc(NC(=O)c2nc(-c3ccc(C)cc3)n3c2CCCCC3)cc1 | inactive | 
69 | COc1cc(NC(=O)c2noc3c2CSc2ccccc2-3)cc(OC)c1OC | inactive | 
70 | Cc1cc(Cl)ccc1NC(=O)Cc1ccc(NC(=O)N2CCCCc3ccccc32)cc1 | inactive | 
71 | COc1ccc(NC(=O)c2sc3nc[nH]c(=O)c3c2C)cc1 | inactive | 
72 | CCCCS(=O)(=O)c1oc(-c2cccs2)nc1S(=O)(=O)c1ccccc1 | 17.8 µM (active) | 

Row | SMILES | Potency | activity change, negative = cytotoxicity
73 | O=C(Nc1cccnc1)c1ccc2c(c1)OCO2 | inactive | 
74 | CCOc1ccc(CNCCSc2nnnn2C)cc1 | inactive | 
75 | Cc1ccc2cc3cc(C(=O)N4CCCCCC4)oc3nc2c1 | 10 µM (active) | 
76 | COc1ccc2cc(-c3nc(Cl)c4c5c(sc4n3)CC(C)CC5)c(=O)oc2c1 (configuration not stated) | inactive | 
77 | CCOc1ccc2oc(=O)cc(CN3CCN(C(=O)c4ccc(F)cc4)CC3)c2c1 | inactive | 
78 | C/C(=C\C(=O)c1cccnc1)Nc1ccc(C)c(C)c1 | inactive | 
79 | CCC(=O)NC(=Nc1nc2ccccc2s1)NC(=O)CC | 15.8 µM (active) | 
80 | CCn1c(CN2CCC(C)CC2)nc2cc(NC(=O)c3ccccc3[N+](=O)[O-])ccc21 | inactive | 
81 | CCC(CC)c1nnc(NS(=O)(=O)Cc2ccccc2)s1 | inactive | 
82 | O=C1CCCc2cc(S(=O)(=O)N3CCCC(C(=O)NCc4ccccc4)C3)ccc2N1 (configuration not stated) | inactive | 
83 | Cc1c(NC(=O)C(C)(C)C)cccc1-c1nc2ccccc2s1 | 12.6 µM (active) | 
84 | CC(C)c1ccc(NC(=O)c2ccc3c(O)c(S(=O)(=O)c4ccccc4)c(=O)[nH]c3c2)cc1 | 12.6 µM (active) | 
85 | CC(C)n1c(-c2cccs2)nc2ccccc21 | inactive | 
86 | CCC(=O)N1c2ccccc2CC1C(=O)N1CCN(c2cccc(OC)c2)CC1 (configuration not stated) | inactive | 
87 | CSc1oc(-c2cccs2)nc1S(=O)(=O)c1ccc(Br)cc1 | inactive | 
88 | CCc1ccc(NC(=O)CN2CCSc3ccc(S(=O)(=O)N4CCCC4)cc32)cc1 | inactive | 
89 | CCN(CC)c1ccc(NC(=O)CN2CCN(CC(=O)Nc3ccc(Cl)cc3)CC2)cc1 | inactive | 
90 | CN(C)c1ccc(-c2nc(NCCN3CCOCC3)c3ccccc3n2)cc1 | 12.6 µM (active) | 
91 | COc1ccc(-n2ncc3c(N4CCc5ccccc54)ncnc32)cc1 | inactive | 
92 | Cc1ccccc1N1CC(c2nc3ccccc3[nH]2)CC1=O (configuration not stated) | inactive | 
93 | COC(=O)c1cc(NC(=O)CCc2c(C)nc3c4c(C)cc(C)nc4nn3c2C)cc(C(=O)OC)c1 | inactive | 
94 | Cc1ccc2nc(N3CCN(c4cccc(Cl)c4)CC3)c3nnnn3c2c1 | inactive | 
95 | O=C(Nc1cc(C(F)(F)F)ccc1Cl)c1nc2ccccc2nc1N1CCCCC1 | inactive | 
96 | COc1ccccc1CNC(=O)Cn1nc(C)c2nn(-c3ccc(Cl)cc3)c(C)c2c1=O | inactive | 

Row | SMILES | Potency | activity change, negative = cytotoxicity
97 | CCN1CCC(N(Cc2ccc(F)cc2)C(=O)Nc2cc(C)ccc2C)CC1 | inactive | 
98 | O=C(Nc1ccc(NC(=O)c2cccs2)cn1)c1ccco1 | 6.31 µM (active) | 
99 | COc1c2c(cc3occ(-c4ccc5c(c4)OCO5)c(=O)c13)OC(C)(C)C=C2 | 10 µM (active) | 
100 | Cc1c(Cl)cccc1NC(=O)c1noc2c1CCCC2 | inactive | 
101 | Cc1ccc(-c2cnc(NCc3ccc(C(C)C)cc3)n2C)cc1 | inactive | 
102 | CCSc1ncc(Cl)c(C(=O)Nc2cc(C)ccc2C)n1 | inactive | 
103 | COc1ccc(C)cc1N(C)C(=O)c1c(C)oc2ncnc(N3CCOCC3)c12 | inactive | 
104 | CC(C)S(=O)(=O)c1oc(-c2ccc(F)cc2)nc1S(=O)(=O)c1ccc(F)cc1 | 5.01 µM (active) | 
105 | COc1ccc(C2=NC3(CCCCC3)N(CC(=O)Nc3ccc(C(C)C)cc3)C2=O)cc1 | inactive | 
106 | CCOC(=O)c1ccc(NC(=O)c2nc(SCc3ccc(F)cc3)ncc2Cl)cc1 | inactive | 
107 | Cc1ccsc1C(=O)OCC(=O)c1cc2ccccc2o1 | inactive | 
108 | COc1ccc(OCC(=O)Nc2cccc(C(=O)OCc3cc(=O)n4nc(C)sc4n3)c2)cc1 | inactive | 
109 | COc1ccc(CCNC(=O)c2cc(-c3ccc4c(c3)OCO4)on2)cc1OC | inactive | 
110 | COc1ccc(Cn2ccnc2SCC(=O)NCc2ccco2)cc1 | inactive | 
111 | CCOc1ccc(NC(=O)CN(Cc2ccccc2)S(=O)(=O)c2ccc(Cl)cc2)cc1 | inactive | 
112 | CCOC(=O)c1cccc(NS(=O)(=O)c2cc(-c3cnc(C)o3)ccc2OC)c1 | inactive | 
113 | CCOc1ccc(-c2nonc2NC(=O)c2oc3ccc(C)cc3c2C)cc1OCC | inactive | 
114 | Cn1c(=NC(=O)c2cnccn2)sc2ccccc21 | 15.8 µM (active) | 
115 | Cc1cc(C)c(NC(=O)CCc2c(C)nc3c(c(C)nn3C(C)(C)C)c2C)c(C)c1 | inactive | 
116 | COc1cc(OC)c(OC)cc1/C=C/c1nc2cc3ccccc3cc2c(=O)n1-c1ccc(F)c(Cl)c1 | inactive | 
117 | COc1cc(NC(=O)CCn2nc(C)cc2C)cc(OC)c1OC | inactive | 
